# Reference: the OligoGym collection
# Columns and labels:
# Assay in all cases: pooled miR-30 sensor sort-seq; sequence = guide strand
# Conditions in all cases: shRNA
# [1] = biological target: COX19
# [2] = biological target: COX4I2
# [3] = biological target: COX10
# [4] = biological target: COX6B2
# [5] = biological target: CPD
# [6] = biological target: CPEB3
# [7] = biological target: CPNE5
sequence,measurement,setting,value
TAAATATTCTTTTGATTCCTTT,sensor-assay potency score (higher = more potent),[1],-0.553
TTCACCTAAGTGATCCAGCGGG,sensor-assay potency score (higher = more potent),[1],-0.488
TCTCATTGAACTGGAGCCGGTA,sensor-assay potency score (higher = more potent),[2],-1.09
TATTGAGTCTTCAATTACTGAG,sensor-assay potency score (higher = more potent),[3],-0.782
TTACGGATCTGGTTCTGGCTGG,sensor-assay potency score (higher = more potent),[4],0.238
TCCACCTTTCCTCAGCACCAAG,sensor-assay potency score (higher = more potent),[2],-2.06
TTCCACTAGTCAAGTCTCCAAA,sensor-assay potency score (higher = more potent),[1],-0.858
TTTGAGGAAGCTAAAGTGCTGA,sensor-assay potency score (higher = more potent),[3],0.14
TTTTACATTCACCTAAGTGATC,sensor-assay potency score (higher = more potent),[1],-1.57
TTGATCTGCTCGTTCCAGCTCT,sensor-assay potency score (higher = more potent),[4],-0.259
TCGTCCGTCAAGGTGATCGGCT,sensor-assay potency score (higher = more potent),[2],-1.37
TTTTGCTTGGTACTTATGCTGG,sensor-assay potency score (higher = more potent),[5],-0.405
TTGTAAATAGTTCCAGTCCTGC,sensor-assay potency score (higher = more potent),[5],-0.512
TAGAGTAGCGTTCTACTCGTTC,sensor-assay potency score (higher = more potent),[6],-0.216
TAATATAACATTAACAACTTGG,sensor-assay potency score (higher = more potent),[6],0.134
TTTAATTGATATCCTAGCCTGA,sensor-assay potency score (higher = more potent),[6],0.351
TTCCATCTGCATCTTGTCCGGG,sensor-assay potency score (higher = more potent),[6],0.148
TTTTGCTACATCTGCCACCTAC,sensor-assay potency score (higher = more potent),[6],-0.378
ATAGGTGACACTATAATCCTTC,sensor-assay potency score (higher = more potent),[5],0.621
TTAGTGATCTTCGATTCTGTTC,sensor-assay potency score (higher = more potent),[5],-0.307
TTCAACAGCAGTTCTCTTCCAA,sensor-assay potency score (higher = more potent),[5],0.56
TTCATTAGGATACATATTCTTG,sensor-assay potency score (higher = more potent),[5],-0.698
TTGAAGTACAGTCTTTCTCTTG,sensor-assay potency score (higher = more potent),[5],-0.337
TTACACTTATTGAATCTCCTTC,sensor-assay potency score (higher = more potent),[5],0.411
TAGTCTTGCAATCATTGTGTGT,sensor-assay potency score (higher = more potent),[6],-0.635
TTTGTTTGTAAATAGTTCCAGT,sensor-assay potency score (higher = more potent),[5],0.147
TTGAAGAATATCCTACACCTAG,sensor-assay potency score (higher = more potent),[6],-0.344
TAGCAGTTGATACAGCCTCTGT,sensor-assay potency score (higher = more potent),[5],-1.16
TTGCAGGTCAGAACACCTCTGT,sensor-assay potency score (higher = more potent),[6],0.0399
TTAGGATACATATTCTTGCAAG,sensor-assay potency score (higher = more potent),[5],-0.612
TTGCGTAGGATCTGTGATCTGA,sensor-assay potency score (higher = more potent),[5],1.11
TTTCACTCCAATGTGAACCTTT,sensor-assay potency score (higher = more potent),[5],0.41
TAATCCACAATGAACTTGCGCA,sensor-assay potency score (higher = more potent),[7],-0.151
TTGACAGTCACATTCTTGGTAA,sensor-assay potency score (higher = more potent),[5],-0.225
TAACTGGTGGTGAACTCCCCAA,sensor-assay potency score (higher = more potent),[7],-0.885
TTGGAACACAGCATCATCTGGT,sensor-assay potency score (higher = more potent),[5],0.644
